# Experimental data reported in PubChem BioAssay (Tox21).
# Unmarked numbers belong to inactive results. Records with an inconclusive call do not appear. Where a call stands in place of a potency, no number is given. The source made the active and inactive calls. Unless noted, the call rests on the fitted dose curve; in most records, active means well fitted curve in the direction sought with a large enough effect in the repeat runs; inconclusive means weak or mixed curves; inactive means no such curve, though single readings can be large; an effect the other way counts as inactive or inconclusive.
# Experiments:
# [1] = qHTS assay to identify small molecule agonists of the TGF-beta/Smad signaling pathway - cell viability counter screen (AID 1346829); further: top concentration of the series differs between compounds; nearly all actives have a fitted effect of over 45% in size
# How it was run: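 Same-well cytotoxicity: CellTiter-Glo added after the 2 hr room-temperature beta-lactamase substrate step, luminescence measured 30 min later; cells had 5 hr of compound at 37 C.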
# [2] = qHTS assay to identify small molecule agonists of the TGF-beta/Smad signaling pathway (AID 1346859; active means well fitted activation curve with a large enough effect in the signal ratio in the repeat runs, not every such curve was filed as active; the % refers to the signal ratio; further: series mostly up to about 77 µM)
# How it was run: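 Reporter line: HEK 293T with stably integrated SBE-controlled beta-lactamase. Compound exposure lasts 5 hr at 37 C and 5% CO2; substrate loading follows for 2 hr at room temperature, with emission read at 460 and 530 nm.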
# [3] = target: Thyrotropin-releasing hormone receptor (Homo sapiens) (UniProt P34981); assay: qHTS assay to identify small molecule antagonists of the thyrotropin-releasing hormone receptor (TRHR) signaling pathway (AID 1346877; active means well fitted inhibition curve with a large enough effect in the repeat runs, not every such curve was filed as active; further: series mostly up to about 51 µM)
# How it was run: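 Antagonism is measured as suppression of the calcium response to 1 nM TRH in TRHR-HEK293 cells that have been dye-loaded for 2 h at 37 °C after overnight plating. Each compound is tested at 15 concentrations in triplicate.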
# [4] = target: Thyrotropin-releasing hormone receptor (Homo sapiens) (UniProt P34981); assay: qHTS assay to identify small molecule agonists of the thyrotropin-releasing hormone receptor (TRHR) signaling pathway (AID 1346891; calls by dose curve;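 further: HEK293 cells expressing TRHR with calcium dye readout; series mostly up to about 58 µM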)
# How it was run: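 Cells: TRHR-Hek293, seeded and incubated 18 h. Dye loading: 2 h at 37 °C. Compound added from DMSO stock by pin tool. Read-out: kinetic calcium fluorescence over 3 min.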
# [5] = Human pregnane X receptor (PXR) small molecule agonists, qHTS cell viability counter screen (AID 1346977); further: nearly all actives have a fitted effect of over 50% in size
# How it was run: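 Cytotoxicity counter screen run in the same wells as the PXR luciferase assay, using PXR-Luc HepG2 cells in charcoal-stripped serum medium. Viability: CellTiter-Fluor fluorescence after 24hr compound treatment.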
# [6] = Caspase-3/7 induction in HepG2 cells by small molecules, qHTS assay (AID 1346978); further: nearly all actives have a fitted effect of over 15% in size
# How it was run: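 Caspase-3/7 induction was measured by Caspase-Glo 3/7 luminescence (30 min, room temperature) after a 17 hr compound exposure of wild-type HepG2 cells seeded at 2,000 per well and pre-incubated 5 hr.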
# [7] = Caspase-3/7 induction in CHO-K1 cells by small molecules, qHTS cell viability counter screen (AID 1346979); further: nearly all actives have a fitted effect of over 35% in size
# How it was run: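 Cytotoxicity counter screen run in parallel with the caspase-3/7 assay: CHO-K1 cells, 16hr compound treatment at 37C, then CellTiter-Fluor for 1hr before fluorescence reading.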
# [8] = Caspase-3/7 induction in HepG2 cells by small molecules, qHTS cell viability counter screen (AID 1346981); further: series mostly up to about 92 µM; nearly all actives have a fitted effect of over 30% in size
# How it was run: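 Cell viability is measured as a cytotoxicity counter screen alongside the Caspase-Glo 3/7 readout in identical wells. Wild-type HepG2 cells are treated with test compounds for 16 hr at 37 C before CellTiter-Fluor addition and a 1-hr incubation.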
# [9] = target: Nuclear receptor subfamily 1 group I member 2 (Homo sapiens) (UniProt O75469); assay: Human pregnane X receptor (PXR) small molecule agonists, qHTS assay (AID 1346982); further: nearly all actives have a fitted effect of over 35% in size; further: potency means the concentration at half of the fitted maximal effect
# How it was run: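 Cells: HepG2 stably carrying PXR-Luc. Medium held 5% charcoal-stripped FBS. Compounds in DMSO added after 5 hr plating, incubated 24 hr, then luminescence quantified with ONE-Glo.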
# [10] = target: Cytochrome P450 2D6 (Homo sapiens) (UniProt P10635); assay: Cytochrome P450 Family 2 Subfamily D Member 6 (CYP2D6) small molecule antagonists: luciferase reporter qHTS assay (AID 1671196); further: series mostly up to about 120 µM; nearly all actives have a fitted effect of over 50% in size
# How it was run: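 Enzyme and proluciferin substrate were first combined with test chemical for 10 min at room temperature. Adding NADPH regeneration solution started a 1 h reaction, stopped with luciferin detection reagent and read by luminescence 20 min later.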
# [11] = target: Cytochrome P450 2C19 (Homo sapiens) (UniProt P33261); assay: Cytochrome P450 Family 2 Subfamily C Member 19 (CYP2C19) small molecule antagonists: luciferase reporter qHTS assay (AID 1671197); further: nearly all actives have a fitted effect of over 65% in size; further: potency means the concentration at half of the fitted maximal effect
# How it was run: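 Quantitative high-throughput screen of the Tox21 library using CYP2C19 with proluciferin substrate. Reaction: NADPH regeneration, 37C, 1 h, after 10 min compound preincubation at room temperature. Readout: luminescence.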
# [12] = target: Cytochrome P450 2C9 (Homo sapiens) (UniProt P11712); assay: Cytochrome P450 Family 2 Subfamily C Member 9 (CYP2C9) small molecule antagonists: luciferase reporter qHTS assay (AID 1671198); further: nearly all actives have a fitted effect of over 50% in size; further: potency means the concentration at half of the fitted maximal effect
# How it was run: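 Enzyme-substrate mix preincubated with compound 10 min at room temperature; reaction started with NADPH regeneration solution, 1 h 37C. Luminescent luciferin product read after 20 min detection reagent.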
# [13] = target: Cytochrome P450 1A2 (Homo sapiens) (UniProt P05177); assay: Cytochrome P450 Family 1 Subfamily A Member 2 (CYP1A2) small molecule antagonists: luciferase reporter qHTS assay (AID 1671199); further: series mostly up to about 120 µM; nearly all actives have a fitted effect of over 50% in size
# How it was run: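 Compounds were incubated with CYP1A2 and a luminogenic proluciferin substrate for 10 min at room temperature before the reaction was started with NADPH regeneration solution. After 1 h, detection reagent was added and light output, proportional to CYP activity, was recorded.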
# [14] = target: Voltage-gated inwardly rectifying potassium channel KCNH2 (Homo sapiens) (UniProt Q12809); assay: Human Ether-a-go-go-Related Gene (hERG) channel small molecule antagonists: fluorescence cell-based qHTS assay (AID 1671200)
# How it was run: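 Fluorescence at 540 nm emission (480 nm excitation) was recorded kinetically for 2 min at 1-second intervals once the thallium-containing stimulus reached cells previously loaded with FluxOR II dye.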
# [15] = target: Cytochrome P450 3A4 (Homo sapiens) (UniProt P08684); assay: Cytochrome P450 Family 3 Subfamily A Member 4 (CYP3A4) small molecule antagonists: luciferase reporter qHTS assay (AID 1671201); further: nearly all actives have a fitted effect of over 50% in size; further: potency means the concentration at half of the fitted maximal effect
# How it was run: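 qHTS, 1536-well. CYP3A4 + proluciferin substrate, cpd 10 min RT → NADPH regen 1 h RT → detection reagent 20 min → luminescence (RLU). Ketoconazole positive control.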
# [16] = Caspase-3/7 induction in CHO-K1 cells by small molecules, qHTS assay (AID 1346980); further: nearly all actives have a fitted effect of over 15% in size
# How it was run: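 Luminescent Caspase-Glo 3/7 read (30min, room temperature) quantified apoptosis induction. Cells were wild-type CHO-K1, treated with compound for 17hr at 37 C and 5% CO2.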
# [17] = target: Nuclear receptor subfamily 1 group I member 2 (Rattus norvegicus) (UniProt Q9R1A7); assay: Rat pregnane X receptor (rPXR) activation by small molecules, qHTS assay (AID 1346983); details: rPXR luciferase reporter cells, One-Glo luminescence, 24 h; max activation: stronger effect = higher value; further: nearly all actives have a fitted effect of over 20% in size
# How it was run: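 Luminescent readout (One-Glo luciferase, 30 min room temperature) followed 24 hr compound treatment at 37 C of rPXR cells plated 2,000 per well and preincubated 5hr; qHTS format with compounds delivered in DMSO.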
# [18] = target: Nuclear receptor subfamily 1 group I member 2 (Homo sapiens) (UniProt O75469); assay: CYP3A4 induction through human pregnane X receptor (PXR) by small molecules, qHTS assay (AID 1346984); further: nearly all actives have a fitted effect of over 40% in size
# How it was run: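 Quantitative HTS in DPX-2 cells, i.e. HepG2 transfected with PXR response element and CYP3A4-promoter luciferase. Compounds in DMSO incubated 24hr at 37C; then P450-Glo CYP3A4 substrate, 3uM final, 3hr; One-Glo luminescence.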
# [19] = target: Nuclear receptor subfamily 1 group I member 2 (Homo sapiens) (UniProt O75469); assay: Human pregnane X receptor (PXR) activation by small molecules, qHTS assay (AID 1346985); further: nearly all actives have a fitted effect of over 40% in size
# How it was run: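 DPX-2 cells (HepG2 co-transfected with a PXR response element and a CYP3A4-promoter luciferase construct) were seeded at 2,000 per well, rested 5 hr at 37C, then exposed to DMSO-dissolved compounds for 24 hr. Activation was read as luciferase luminescence.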
# Chain of Cytochrome P450 2C19 (Homo sapiens) (P33261 whole entry, looked up): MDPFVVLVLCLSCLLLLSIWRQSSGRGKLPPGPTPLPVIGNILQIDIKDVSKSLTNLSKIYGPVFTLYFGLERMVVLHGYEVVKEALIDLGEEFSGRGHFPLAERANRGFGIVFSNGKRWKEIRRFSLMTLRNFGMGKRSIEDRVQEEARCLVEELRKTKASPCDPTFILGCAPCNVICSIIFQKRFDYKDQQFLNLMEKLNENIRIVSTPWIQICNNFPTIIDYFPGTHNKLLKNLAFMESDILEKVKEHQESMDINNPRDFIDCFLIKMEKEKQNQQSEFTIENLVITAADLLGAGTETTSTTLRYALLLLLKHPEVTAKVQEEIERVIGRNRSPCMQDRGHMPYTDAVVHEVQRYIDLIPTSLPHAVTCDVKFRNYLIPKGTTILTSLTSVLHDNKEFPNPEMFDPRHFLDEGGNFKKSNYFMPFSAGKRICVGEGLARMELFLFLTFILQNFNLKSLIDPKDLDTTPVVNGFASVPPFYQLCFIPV
# Chain of Thyrotropin-releasing hormone receptor (Homo sapiens) (P34981 whole entry, looked up): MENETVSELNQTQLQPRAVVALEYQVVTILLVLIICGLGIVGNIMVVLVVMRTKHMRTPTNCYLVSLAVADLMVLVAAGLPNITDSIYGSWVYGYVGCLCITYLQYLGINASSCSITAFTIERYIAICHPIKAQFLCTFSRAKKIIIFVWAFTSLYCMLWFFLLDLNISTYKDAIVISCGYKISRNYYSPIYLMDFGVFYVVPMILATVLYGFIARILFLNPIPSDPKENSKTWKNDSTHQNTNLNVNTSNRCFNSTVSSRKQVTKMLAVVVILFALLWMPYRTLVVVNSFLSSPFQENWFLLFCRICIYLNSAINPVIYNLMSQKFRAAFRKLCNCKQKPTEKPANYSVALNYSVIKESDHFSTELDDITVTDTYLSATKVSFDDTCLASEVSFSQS
# Chain of Voltage-gated inwardly rectifying potassium channel KCNH2 (Homo sapiens) (Q12809 whole entry, looked up): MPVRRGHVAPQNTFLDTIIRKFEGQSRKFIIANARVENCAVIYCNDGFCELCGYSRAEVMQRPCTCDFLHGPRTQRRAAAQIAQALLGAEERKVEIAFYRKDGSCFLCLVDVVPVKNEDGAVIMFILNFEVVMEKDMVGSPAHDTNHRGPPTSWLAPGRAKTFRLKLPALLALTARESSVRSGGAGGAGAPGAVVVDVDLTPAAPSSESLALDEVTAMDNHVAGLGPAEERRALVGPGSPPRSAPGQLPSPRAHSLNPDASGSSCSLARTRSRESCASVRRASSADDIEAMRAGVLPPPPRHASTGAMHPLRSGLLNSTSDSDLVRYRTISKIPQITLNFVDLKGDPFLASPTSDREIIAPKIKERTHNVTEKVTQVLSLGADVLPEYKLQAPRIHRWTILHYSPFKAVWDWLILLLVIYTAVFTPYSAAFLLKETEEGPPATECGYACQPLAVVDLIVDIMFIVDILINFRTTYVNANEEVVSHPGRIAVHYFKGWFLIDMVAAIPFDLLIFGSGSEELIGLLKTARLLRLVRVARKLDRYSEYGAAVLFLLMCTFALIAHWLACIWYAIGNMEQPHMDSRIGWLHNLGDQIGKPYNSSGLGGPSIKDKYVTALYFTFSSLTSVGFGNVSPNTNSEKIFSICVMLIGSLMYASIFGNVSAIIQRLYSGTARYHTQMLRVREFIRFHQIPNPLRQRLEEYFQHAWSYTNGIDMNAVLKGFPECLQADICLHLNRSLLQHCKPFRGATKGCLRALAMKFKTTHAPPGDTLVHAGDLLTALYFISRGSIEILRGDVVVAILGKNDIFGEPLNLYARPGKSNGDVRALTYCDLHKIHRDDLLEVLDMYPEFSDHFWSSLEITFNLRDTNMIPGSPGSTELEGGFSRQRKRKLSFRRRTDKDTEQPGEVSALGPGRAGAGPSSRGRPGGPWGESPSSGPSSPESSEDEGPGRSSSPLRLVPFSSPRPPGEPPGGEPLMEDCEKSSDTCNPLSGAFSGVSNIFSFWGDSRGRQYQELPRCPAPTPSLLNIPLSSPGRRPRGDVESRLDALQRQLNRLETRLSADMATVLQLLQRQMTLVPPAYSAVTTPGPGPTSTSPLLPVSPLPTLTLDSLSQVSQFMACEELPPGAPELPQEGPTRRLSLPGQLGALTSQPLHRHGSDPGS
# Chain of Cytochrome P450 3A4 (Homo sapiens) (P08684 whole entry, looked up): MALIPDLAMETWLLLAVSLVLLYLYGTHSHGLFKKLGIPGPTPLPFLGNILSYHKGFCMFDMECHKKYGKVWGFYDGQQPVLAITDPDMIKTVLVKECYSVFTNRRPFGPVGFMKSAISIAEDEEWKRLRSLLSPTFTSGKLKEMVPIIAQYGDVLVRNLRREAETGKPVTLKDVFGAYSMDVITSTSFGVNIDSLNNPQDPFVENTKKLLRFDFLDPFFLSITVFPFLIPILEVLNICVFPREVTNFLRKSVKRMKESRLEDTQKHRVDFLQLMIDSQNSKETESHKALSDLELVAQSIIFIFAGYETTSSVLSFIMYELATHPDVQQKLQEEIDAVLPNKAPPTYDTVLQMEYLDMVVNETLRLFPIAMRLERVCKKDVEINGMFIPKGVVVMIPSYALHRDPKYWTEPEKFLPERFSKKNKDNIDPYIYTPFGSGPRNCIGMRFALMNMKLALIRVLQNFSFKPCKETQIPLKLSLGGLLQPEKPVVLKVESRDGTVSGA
# Chain of Cytochrome P450 1A2 (Homo sapiens) (P05177 whole entry, looked up): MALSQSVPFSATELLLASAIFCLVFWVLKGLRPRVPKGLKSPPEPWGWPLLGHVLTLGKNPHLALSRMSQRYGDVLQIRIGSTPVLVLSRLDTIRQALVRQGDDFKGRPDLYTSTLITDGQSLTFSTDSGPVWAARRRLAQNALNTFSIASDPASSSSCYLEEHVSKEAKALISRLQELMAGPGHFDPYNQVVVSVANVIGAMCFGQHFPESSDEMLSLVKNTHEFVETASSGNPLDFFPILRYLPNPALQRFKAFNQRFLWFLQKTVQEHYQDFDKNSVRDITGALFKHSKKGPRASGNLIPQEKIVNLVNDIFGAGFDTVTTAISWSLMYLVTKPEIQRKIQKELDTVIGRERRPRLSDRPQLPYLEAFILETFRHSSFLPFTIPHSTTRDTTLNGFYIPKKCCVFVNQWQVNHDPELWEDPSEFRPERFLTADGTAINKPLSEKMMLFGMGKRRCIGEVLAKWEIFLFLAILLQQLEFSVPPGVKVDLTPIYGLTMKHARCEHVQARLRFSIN
# Chain of Nuclear receptor subfamily 1 group I member 2 (Homo sapiens) (O75469 whole entry, looked up): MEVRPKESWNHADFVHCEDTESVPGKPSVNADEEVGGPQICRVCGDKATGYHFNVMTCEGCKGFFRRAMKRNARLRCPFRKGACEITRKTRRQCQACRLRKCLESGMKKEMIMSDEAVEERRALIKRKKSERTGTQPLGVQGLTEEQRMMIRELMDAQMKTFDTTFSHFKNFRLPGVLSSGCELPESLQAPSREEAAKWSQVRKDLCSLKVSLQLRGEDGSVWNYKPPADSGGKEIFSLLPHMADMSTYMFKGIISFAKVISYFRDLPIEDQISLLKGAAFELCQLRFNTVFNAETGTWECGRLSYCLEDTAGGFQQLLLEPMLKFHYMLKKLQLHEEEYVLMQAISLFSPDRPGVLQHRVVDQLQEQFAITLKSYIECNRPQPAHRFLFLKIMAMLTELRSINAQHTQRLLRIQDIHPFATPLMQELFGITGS
# Chain of Cytochrome P450 2D6 (Homo sapiens) (P10635 whole entry, looked up): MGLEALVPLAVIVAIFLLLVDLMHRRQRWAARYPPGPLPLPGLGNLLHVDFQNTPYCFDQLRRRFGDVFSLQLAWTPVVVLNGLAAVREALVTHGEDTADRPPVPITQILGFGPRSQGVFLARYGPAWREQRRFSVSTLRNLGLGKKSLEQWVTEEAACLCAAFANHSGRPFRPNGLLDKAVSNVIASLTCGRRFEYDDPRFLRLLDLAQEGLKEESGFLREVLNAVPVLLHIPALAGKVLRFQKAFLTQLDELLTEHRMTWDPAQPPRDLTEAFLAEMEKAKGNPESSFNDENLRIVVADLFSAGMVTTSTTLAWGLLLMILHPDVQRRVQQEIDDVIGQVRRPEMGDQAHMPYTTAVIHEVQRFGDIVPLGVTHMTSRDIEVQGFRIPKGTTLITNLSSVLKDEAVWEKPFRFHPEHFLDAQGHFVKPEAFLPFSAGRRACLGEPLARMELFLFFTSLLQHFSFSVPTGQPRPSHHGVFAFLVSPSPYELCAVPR
# Chain of Cytochrome P450 2C9 (Homo sapiens) (P11712 whole entry, looked up): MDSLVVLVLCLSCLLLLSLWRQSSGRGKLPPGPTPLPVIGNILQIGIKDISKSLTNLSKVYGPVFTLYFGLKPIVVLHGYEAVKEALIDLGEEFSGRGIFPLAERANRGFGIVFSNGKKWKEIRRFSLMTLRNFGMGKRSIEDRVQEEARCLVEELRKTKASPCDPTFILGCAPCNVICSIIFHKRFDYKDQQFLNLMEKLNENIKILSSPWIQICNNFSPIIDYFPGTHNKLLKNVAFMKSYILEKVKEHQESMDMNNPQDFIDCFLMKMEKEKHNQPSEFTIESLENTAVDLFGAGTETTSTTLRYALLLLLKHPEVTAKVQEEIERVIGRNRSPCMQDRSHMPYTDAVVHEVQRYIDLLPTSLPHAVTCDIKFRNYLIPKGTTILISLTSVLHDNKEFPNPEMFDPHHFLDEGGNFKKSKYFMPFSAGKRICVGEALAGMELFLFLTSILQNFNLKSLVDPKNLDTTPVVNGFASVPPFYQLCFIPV
# Chain of Nuclear receptor subfamily 1 group I member 2 (Rattus norvegicus) (Q9R1A7 whole entry, looked up): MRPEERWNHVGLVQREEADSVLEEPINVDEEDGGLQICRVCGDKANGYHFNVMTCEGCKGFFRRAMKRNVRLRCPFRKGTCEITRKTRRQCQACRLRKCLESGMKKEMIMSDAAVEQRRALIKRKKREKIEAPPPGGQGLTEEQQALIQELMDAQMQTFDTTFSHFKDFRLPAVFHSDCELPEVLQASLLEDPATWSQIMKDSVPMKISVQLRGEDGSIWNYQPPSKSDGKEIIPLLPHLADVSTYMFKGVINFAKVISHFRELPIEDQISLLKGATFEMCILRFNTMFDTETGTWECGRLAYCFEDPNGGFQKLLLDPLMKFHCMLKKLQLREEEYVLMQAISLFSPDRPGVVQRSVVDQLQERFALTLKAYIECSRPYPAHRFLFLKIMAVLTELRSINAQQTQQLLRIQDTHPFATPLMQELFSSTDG
SMILES,outcome [1],outcome [2],outcome [3],Potency [4],outcome [5],outcome [6],Potency [7],outcome [8],Potency [9],Potency [10],Potency [11],Potency [12],Potency [13],Potency [14],Potency [15],outcome [16],max activation [17] [%],outcome [18],outcome [19]
CCCC(=O)OC,inactive,inactive,inactive,inactive,inactive,inactive,inactive,inactive,inactive,inactive,inactive,inactive,inactive,inactive,inactive,,,,
CCCCCCCCS(=O)(=O)O,inactive,inactive,inactive,inactive,inactive,inactive,inactive,inactive,inactive,,inactive,,,inactive,inactive,,,,
CCCCc1ccc(Cl)cc1,inactive,inactive,inactive,inactive,inactive,inactive,inactive,,inactive,inactive,inactive,inactive,,inactive,inactive,inactive,,,
Cc1ccccc1OCC(=O)O,inactive,inactive,inactive,inactive,inactive,,inactive,inactive,inactive,inactive,inactive,79.6 µM (active),inactive,inactive,,inactive,,,
C[C@@H](CN1CC(=O)NC(=O)C1)N1CC(=O)NC(=O)C1,inactive,inactive,inactive,inactive,inactive,,inactive,inactive,inactive,inactive,inactive,inactive,inactive,inactive,inactive,inactive,-0.624,inactive,inactive
COC(=O)/C=C(\C)CCC=C(C)C,inactive,inactive,inactive,inactive,inactive,,inactive,inactive,61.1 µM (active),inactive,25.2 µM (active),39.9 µM (active),,inactive,31.7 µM (active),inactive,,,
C=CCON/C(CCC)=C1\C(=O)CC(C)(C)C(C(=O)OC)=C1O,inactive,inactive,inactive,inactive,inactive,,inactive,inactive,inactive,,78.7 µM (active),35.2 µM (active),,inactive,35.2 µM (active),inactive,,,
CNC(=O)c1c(I)c(NC(C)=O)c(I)c(C(=O)O)c1I,inactive,inactive,inactive,inactive,inactive,inactive,,,inactive,inactive,inactive,inactive,,inactive,,,,,
